Test results taken from PubChem BioAssay AID1159580 (chemical genetic matrix, 2015).
Screen size: about 5,500 compounds; about 2,000 (36%) were called active. Inconclusive results (about 18%) are left out. Cut-off read from the data, not from the text of the source: active = normalized growth mostly below about 0.91 (no sharp cut-off); inconclusive = no clear call, values can overlap the other calls; inactive = mostly above about 0.92. Some of the results follow.

Assay: chemical genetic growth profiling, strain panel (AID 1159580);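 note: tested at 20 µM; growth read once vehicle control cultures reached saturation at 30 °C; 1 = growth at the plate median or of vehicle wells; lower values mean less growth of the strain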
Conditions: growth OD
[1] = S. cerevisiae deletion strains, locus YAL013W, strain DEP1, active compounds read low
[2] = S. cerevisiae deletion strains, locus YDR150W, strain NUM1, active compounds read low
[3] = S. cerevisiae deletion strains, locus YGR078C, strain PAC10, active compounds read low
[4] = S. cerevisiae deletion strains, locus YJR075W, strain HOC1, active compounds read low
[5] = S. cerevisiae deletion strains, locus YNL128W, strain TEP1, active compounds read low
[6] = S. cerevisiae deletion strains, locus YNL153C, strain GIM3, active compounds read low
[7] = S. cerevisiae deletion strains, locus YPL055C, strain LGE1, active compounds read low
[8] = S. cerevisiae deletion strains, locus YPL241C, strain CIN2, active compounds read low
[9] = S. cerevisiae deletion strains, locus YBR229C, strain ROT2, active compounds read low
[10] = S. cerevisiae deletion strains, locus YDL101C, strain DUN1, active compounds read low
[11] = S. cerevisiae deletion strains, locus YEL061C, strain CIN8, active compounds read low
[12] = S. cerevisiae deletion strains, locus YHR030C, strain SLT2, active compounds read low
[13] = S. cerevisiae deletion strains, locus YHR087W, strain rtc3, active compounds read low
[14] = S. cerevisiae deletion strains, locus YJR043C, strain POL32, active compounds read low
[15] = S. cerevisiae deletion strains, locus YLR039C, strain RIC1, active compounds read low
[16] = S. cerevisiae deletion strains, locus YLR058C, strain SHM2 (second series), active compounds read low
[17] = S. cerevisiae deletion strains, locus YLR085C, strain ARP6, active compounds read low
[18] = S. cerevisiae deletion strains, locus YLR262C, strain YPT6, active compounds read low
[19] = S. cerevisiae deletion strains, locus YML094W, strain GIM5, active compounds read low
[20] = S. cerevisiae deletion strains, locus YMR219W, strain ESC1, active compounds read low
[21] = S. cerevisiae deletion strains, locus YMR263W, strain SAP30, active compounds read low
[22] = S. cerevisiae deletion strains, locus YNL298W, strain CLA4 (second series), active compounds read low
[23] = S. cerevisiae deletion strains, locus YNL322C, strain KRE1, active compounds read low
[24] = S. cerevisiae deletion strains, locus YNR030W, strain Alg12, active compounds read low
[25] = S. cerevisiae deletion strains, locus YOL006C, strain TOP1, active compounds read low
[26] = S. cerevisiae deletion strains, locus YPR135W, strain CTF4, active compounds read low
[27] = S. cerevisiae strains, strain wild type, active compounds read low
[28] = S. cerevisiae deletion strains, locus YCL061C, strain MRC1, active compounds read low
[29] = S. cerevisiae deletion strains, locus YDL134C, strain PPH21, active compounds read low
[30] = S. cerevisiae deletion strains, locus YMR307W, strain GAS1, active compounds read low

Measured: normalized growth

CCCN(CCC)C1CCc2cccc(O)c2C1 (centres undefined)
inactive: [1] 1 | S. cerevisiae deletion strains, locus YAL040C, strain CLN3, active compounds read low 0.984 | S. cerevisiae deletion strains, locus YCL061C, strain MRC1 (second series), active compounds read low 1 | [2] 0.998 | S. cerevisiae deletion strains, locus YDR363W, strain ESC2, active compounds read low 1.01 | S. cerevisiae deletion strains, locus YER002W, strain NOP16, active compounds read low 1 | [3] 1.01 | [4] 0.995 | [5] 1 | [6] 1.1 | S. cerevisiae deletion strains, locus YNL175C, strain NOP13, active compounds read low 1.01 | S. cerevisiae deletion strains, locus YNL197C, strain WHI3, active compounds read low 1.01 | S. cerevisiae deletion strains, locus YNL224C, strain SQS1, active compounds read low 1.02 | S. cerevisiae deletion strains, locus YOR083W, strain WHI5 (second series), active compounds read low 1.01 | [7] 1 | [8] 1

Cc1onc(-c2c(Cl)cccc2Cl)c1C(=O)Oc1ccc(Cl)c(Cl)c1
inactive: [1] 1.01 | [9] 0.995 | [10] 0.996 | [2] 1.01 | [11] 1.01 | [3] 1.03 | [12] 1.21 | [13] 1.06 | [14] 0.998 | [4] 0.99 | [15] 1.19 | [16] 0.986 | [17] 0.991 | [18] 1.16 | [19] 0.998 | [20] 0.992 | [21] 1.01 | [5] 1 | [6] 1.03 | [22] 1.01 | [23] 1.01 | [24] 0.987 | [25] 1.07 | [7] 1 | [8] 0.973 | [26] 1.14 | [27] 1.01

COC(=O)c1c(-c2c(Cl)cccc2Cl)noc1NC(=O)NN1CCCCC1
inactive: [1] 1.02 | [9] 1.02 | [28] 1.01 | [10] 1.01 | [29] 0.993 | [2] 0.993 | [11] 1 | [3] 1.03 | S. cerevisiae deletion strains, locus YGR229C, strain SMI1, active compounds read low 1 | [12] 0.973 | [13] 1.03 | S. cerevisiae deletion strains, locus YJL187C, strain SWE1, active compounds read low 1.01 | [14] 1.01 | [4] 1.02 | S. cerevisiae deletion strains, locus YKL190W, strain CNB1, active compounds read low 1 | [15] 0.963 | [16] 1.01 | [17] 0.992 | [18] 0.977 | [19] 1.04 | [20] 1.01 | [21] 1 | [30] 1 | [6] 1.01 | [22] 1 | [23] 1.01 | [24] 0.987 | [25] 1.05 | [7] 1.01 | [8] 0.911 | [26] 0.969 | [27] 0.999

Cc1onc(-c2c(F)cccc2Cl)c1C(=O)Oc1ccccc1
active: [11] 0.908
inactive: [1] 0.964 | [9] 0.962 | [28] 0.963 | [10] 0.938 | [29] 0.993 | [2] 0.943 | [3] 0.945 | [12] 0.727 | [13] 0.948 | [14] 0.951 | [4] 0.939 | [15] 0.857 | [16] 0.973 | [17] 0.838 | [18] 0.839 | [19] 0.978 | [20] 0.966 | [21] 0.979 | [30] 0.705 | [6] 0.984 | [22] 0.98 | [23] 0.973 | [24] 0.989 | [7] 0.97 | [8] 0.994 | [26] 0.948 | [27] 0.935

Cc1ccc(NNC(=O)c2c(C)noc2C)cc1Cl
inactive: S. cerevisiae deletion strains, locus YAR019C, strain CDC15, active compounds read low 0.977 | S. cerevisiae deletion strains, locus YBL105C, strain PKC1, active compounds read low 0.972 | S. cerevisiae deletion strains, locus YBR135W, strain CKS1, active compounds read low 0.982 | S. cerevisiae deletion strains, locus YBR136W, strain MEC1, active compounds read low 0.975 | S. cerevisiae deletion strains, locus YBR160W, strain CDC28, active compounds read low 0.982 | S. cerevisiae deletion strains, locus YDL017W, strain CDC7, active compounds read low 0.979 | S. cerevisiae deletion strains, locus YDL028C, strain MPS1, active compounds read low 0.986 | [10] 0.976 | S. cerevisiae deletion strains, locus YDL108W, strain KIN28, active compounds read low 0.981 | S. cerevisiae deletion strains, locus YDL132W, strain cdc53, active compounds read low 0.987 | S. cerevisiae deletion strains, locus YDL214C, strain PRR2, active compounds read low 0.939 | S. cerevisiae deletion strains, locus YDR052C, strain DBF4, active compounds read low 0.988 | S. cerevisiae deletion strains, locus YDR054C, strain cdc34, active compounds read low 0.993 | S. cerevisiae deletion strains, locus YDR226W, strain ADK1, active compounds read low 0.978 | S. cerevisiae deletion strains, locus YDR477W, strain SNF1, active compounds read low 0.946 | S. cerevisiae deletion strains, locus YER123W, strain YCK3, active compounds read low 0.857 | S. cerevisiae deletion strains, locus YER133W, strain GLC7, active compounds read low 0.947 | S. cerevisiae deletion strains, locus YFL009W, strain cdc4, active compounds read low 0.986 | S. cerevisiae deletion strains, locus YFL029C, strain CAK1, active compounds read low 0.984 | S. cerevisiae deletion strains, locus YFR003C, strain YPI1, active compounds read low 0.983 | S. cerevisiae deletion strains, locus YFR019W, strain FAB1, active compounds read low 0.903 | S. cerevisiae deletion strains, locus YFR028C, strain CDC14, active compounds read low 0.992 | S. cerevisiae deletion strains, locus YGR040W, strain KSS1, active compounds read low 0.925 | S. cerevisiae deletion strains, locus YGR052W, strain FMP48, active compounds read low 0.987 | S. cerevisiae deletion strains, locus YGR092W, strain DBF2, active compounds read low 0.833 | [12] 0.865 | S. cerevisiae deletion strains, locus YHR079C, strain IRE1, active compounds read low 0.964 | S. cerevisiae deletion strains, locus YHR082C, strain KSP1, active compounds read low 1.02 | S. cerevisiae deletion strains, locus YHR205W, strain SCH9, active compounds read low 0.926 | S. cerevisiae deletion strains, locus YIL147C, strain SLN1, active compounds read low 0.983 | S. cerevisiae deletion strains, locus YJL095W, strain BCK1, active compounds read low 0.929 | S. cerevisiae deletion strains, locus YJL128C, strain PBS2, active compounds read low 0.979 | S. cerevisiae deletion strains, locus YJL157C, strain FAR1, active compounds read low 0.923 | S. cerevisiae deletion strains, locus YJR016C, strain ILV3, active compounds read low 0.981 | S. cerevisiae deletion strains, locus YJR066W, strain TOR1 (second series), active compounds read low 0.909 | S. cerevisiae deletion strains, locus YJR066W, strain TOR1, active compounds read low 0.983 | S. cerevisiae deletion strains, locus YKL048C, strain ELM1, active compounds read low 0.916 | S. cerevisiae deletion strains, locus YKL067W, strain YNK1, active compounds read low 0.935 | S. cerevisiae deletion strains, locus YKL101W, strain HSL1, active compounds read low 0.943 | S. cerevisiae deletion strains, locus YKL193C, strain SDS22, active compounds read low 0.985 | S. cerevisiae deletion strains, locus YKL203C, strain TOR2, active compounds read low 1 | S. cerevisiae deletion strains, locus YLR113W, strain HOG1, active compounds read low 0.868 | S. cerevisiae deletion strains, locus YLR133W, strain CKI1, active compounds read low 0.943 | S. cerevisiae deletion strains, locus YLR403W, strain SFP1, active compounds read low 0.92 | S. cerevisiae deletion strains, locus YML070W, strain DAK1, active compounds read low 0.906 | S. cerevisiae deletion strains, locus YMR001C, strain CDC5, active compounds read low 0.984 | S. cerevisiae deletion strains, locus YMR205C, strain PFK2 (second series), active compounds read low 0.955 | S. cerevisiae deletion strains, locus YMR277W, strain FCP1, active compounds read low 0.986 | S. cerevisiae deletion strains, locus YNL006W, strain LST8, active compounds read low 0.99 | S. cerevisiae deletion strains, locus YNL020C, strain ARK1, active compounds read low 0.948 | S. cerevisiae deletion strains, locus YNL161W, strain CBK1, active compounds read low 0.98 | S. cerevisiae deletion strains, locus YNL183C, strain NPR1, active compounds read low 0.98 | S. cerevisiae deletion strains, locus YNL207W, strain RIO2, active compounds read low 0.992 | S. cerevisiae deletion strains, locus YNL222W, strain SSU72, active compounds read low 0.982 | S. cerevisiae deletion strains, locus YNL307C, strain MCK1 (second series), active compounds read low 0.881 | S. cerevisiae deletion strains, locus YOL078W, strain AVO1, active compounds read low 0.98 | S. cerevisiae deletion strains, locus YOL136C, strain PFK27, active compounds read low 0.922 | S. cerevisiae deletion strains, locus YOR061W, strain CKA2, active compounds read low 0.917 | S. cerevisiae deletion strains, locus YOR119C, strain RIO1, active compounds read low 0.976 | S. cerevisiae deletion strains, locus YOR231W, strain MKK1, active compounds read low 0.917 | S. cerevisiae deletion strains, locus YOR329C, strain SCD5, active compounds read low 0.986 | S. cerevisiae deletion strains, locus YPL031C, strain PHO85, active compounds read low 0.944 | S. cerevisiae deletion strains, locus YPL153C, strain RAD53, active compounds read low 0.922 | S. cerevisiae deletion strains, locus YPL204W, strain HRR25, active compounds read low 0.956 | S. cerevisiae deletion strains, locus YPL209C, strain IPL1, active compounds read low 0.973 | S. cerevisiae deletion strains, locus YPL256C, strain CLN2, active compounds read low 0.903 | S. cerevisiae deletion strains, locus YPR025C, strain CCL1, active compounds read low 0.981 | S. cerevisiae deletion strains, locus YPR106W, strain ISR1, active compounds read low 0.981 | S. cerevisiae deletion strains, locus YPR111W, strain DBF20, active compounds read low 0.961 | S. cerevisiae deletion strains, strain NNK1, active compounds read low 0.975 | S. cerevisiae deletion strains, strain TSCII, active compounds read low 0.98
